Rows were chosen to be rich in hits. Some 2.3% of all compounds tested hit in one or more screens of this group.
CHRM1 antagonist – blocks human M1 muscarinic receptor. CHO-K1 hM1, Fluo-8 calcium fluorescence, ACh EC80 antagonist. inhibition, % at 3 µM. 360,000 tested, 1.3% active. P11229. AID 588852;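 active = percent inhibition above its own plate's cutoff, namely the mean of that plate's compound wells plus 3 SD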;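 note: peak over basal fluorescence ratio during 140 s after agonist addition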
Target sequence (P11229 whole entry, looked up): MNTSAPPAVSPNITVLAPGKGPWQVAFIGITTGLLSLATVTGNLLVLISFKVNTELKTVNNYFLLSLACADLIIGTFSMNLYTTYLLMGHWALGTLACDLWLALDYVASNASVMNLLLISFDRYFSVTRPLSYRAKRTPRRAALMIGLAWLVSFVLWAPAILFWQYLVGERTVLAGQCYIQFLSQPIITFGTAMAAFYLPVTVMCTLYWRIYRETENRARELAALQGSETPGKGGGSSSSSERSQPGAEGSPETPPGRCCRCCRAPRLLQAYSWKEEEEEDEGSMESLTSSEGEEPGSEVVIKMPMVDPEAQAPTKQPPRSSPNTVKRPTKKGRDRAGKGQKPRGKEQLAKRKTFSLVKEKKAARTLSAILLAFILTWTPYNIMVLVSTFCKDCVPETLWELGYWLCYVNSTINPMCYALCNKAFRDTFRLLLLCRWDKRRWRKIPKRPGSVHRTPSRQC
CHO-K1 Ca PAM – M1 PAM counterscreen hit in parental CHO-K1 cells. AID 602247. ATP EC20, Fluo-8 calcium fluorescence; 0% at ATP EC20, 100% at ATP max. 360,000 tested, 0.02% active. activation, % at 3 µM;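 active = activation above the run cutoff, the mean activation of all test compounds plus 3 SD, cut at about 40% in these data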;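 note: peak over basal fluorescence ratio in a 140 s read after ATP addition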
CHO-K1 Ca ag – counter-screen for M1 agonists: effect in parental CHO-K1 cells; AID 602248; 360,000 tested, 0.48% active; activation, % at 3 µM; Fluo-8 calcium fluorescence; scaled to maximal ATP response, vehicle zero; in the data active = activation above about 15%;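 note: untransfected CHO-K1 host cells lacking M1 receptor as counterscreen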
M1 PAM – potentiates human M1 receptor response to acetylcholine | P11229 | 360,000 tested, 0.088% active | activation, % at 3 µM | CHO-K1 hM1, Fluo-8 calcium fluorescence, ACh EC20; 0% = ACh EC20, 100% = maximal ACh | AID 588819; in the data active = activation above about 19%, passing the limit was not always enough
M1 ag – human M1 muscarinic receptor agonism; CHO-K1 hM1, Fluo-8 calcium fluorescence, agonist mode; 0% DMSO, 100% acetylcholine EC100; 360,000 tested, 0.33% active; activation, % at 3 µM;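 active = activation above the run's mean compound activation plus 3 SD, cut at about 16% in these data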;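 note: peak over basal fluorescence ratio within a 140 s kinetic read after compound addition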
CHO-K1 Ca antag – nonselective inhibitor or artifact in parental CHO-K1 cells; ATP-induced calcium, Fluo-8 fluorescence; inhibition, % at 3 µM; 360,000 tested, 0.6% active; AID 602250;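 active = inhibition above a per-plate cutoff, the plate's mean sample inhibition plus 3 SD, cut at about 24% in these data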
Large screens that a line does not name were inactive; ! = a repeat was not active.

COc1ccc(CCNC(=O)/C(C#N)=C2\N=C(NC(=O)c3ccco3)c3ccccc32)cc1	none
CC(C)(C)c1ccc(-n2nc(C#N)c(Cl)cc2=O)cc1	CHRM1 antagonist 45, CHO-K1 Ca antag 30
CC(C)CN1C(=O)C(=O)N(CC(=O)N2c3ccccc3NC(=O)CC2C)C1=O (stereo not given)	none
CC(=O)c1ccc(S(=O)(=O)NCc2ccc(C(=O)NCC(c3ccccc3)N(C)C)cc2)cc1 (stereo not given)	CHRM1 antagonist 25
O=C(CN(c1ccc(Br)cc1)S(=O)(=O)c1ccc(Cl)c([N+](=O)[O-])c1)NCC1CCCO1 (stereo not given)	none
Cc1ccc(N(C(=O)CNC(=O)c2ccco2)C(C(=O)NCC2CCCO2)c2ccccc2)cc1 (stereo not given)	none
COc1ccc(-c2cnc3c(c2)C(=O)N([C@H](C)CO)C[C@@H](C)[C@@H](CN(C)C(=O)NC2CCCC2)O3)cc1	none
O=C(COC(=O)c1ccc(Br)o1)Nc1ccc2c(c1)OCCO2	M1 PAM 27
COc1cc(/C=N/NC(=O)c2ccc(CN3c4cccc5cccc(c45)S3(=O)=O)cc2)cc(OC)c1O	none
COc1ccc(NC(=O)C2Cc3c(-c4cccc(F)c4)ccnc3O2)cc1OC (stereo not given)	none
O=C(Cn1cc(Cl)ccc1=O)c1ccc(Cl)cc1	CHO-K1 Ca antag 24.1
Cc1cccc(NC(c2ccc(O)cc2)c2ccc3ccc(C)nc3c2O)n1 (stereo not given)	CHO-K1 Ca antag 25
Cc1ccc(C)c(NC(=O)C2CCN(S(=O)(=O)c3ccc4c(c3)NC(=O)CO4)CC2)c1	CHRM1 antagonist 36
O=C(c1ccc(Cl)s1)N1CCN(C23CC4CC(CC(C4)C2)C3)CC1	none
CCOC(=O)CSc1ncnc2c1sc1nc(N3CCOCC3)c3c(c12)CCCC3	CHO-K1 Ca antag 34
O=C(CCn1c(SCC(=O)NCc2ccco2)nc2ccccc2c1=O)NCCc1ccccc1	none
CCCCN1CCc2[nH]c(=S)[nH]c(=O)c2C1	M1 PAM 25
CCc1ccc(C(O)c2ncc(-c3ccccc3C(F)(F)F)[nH]2)cc1 (stereo not given)	none
CC(=O)NC12CC3CC(C1)CC(C(=O)Oc1ccc(N(C)S(=O)(=O)c4cc(C)ccc4C)cc1)(C3)C2	none
COCCCN1C(=O)C(CC(=O)NCCCN(C)C)CC(C(=O)N2CCOCC2)=C1C (stereo not given)	none
COc1ccc(C(CNC(=O)CCNS(=O)(=O)c2ccccc2)N2CCOCC2)cc1 (stereo not given)	CHRM1 antagonist 30
CCN(CC)CCOCCOC(=O)C(CC)(CC)c1ccccc1	CHRM1 antagonist 38
COc1ccc(N2C(=O)[C@H]3CCC=C[C@H]3[C@@H]2c2ccccc2Br)cc1	CHRM1 antagonist 47.4
COc1ccc2nc(C)cc(SCC(=O)O)c2c1	CHO-K1 Ca antag 24!
CCN(CC)c1ccc(/C=C/c2ccc3ccc(OC)cc3[n+]2CC)cc1	CHRM1 antagonist 48, CHO-K1 Ca antag 57
CC1(C(O)(C#CC[N+]2(C)CCCCC2)c2ccccc2)CCCC1 (stereo not given)	CHRM1 antagonist 72
CCn1c(SCC(=O)Nc2ccccc2)nnc1-c1cccs1	none
CC1CCCC(C)N1C(=O)COC(=O)c1cc(F)c(F)cc1Cl (stereo not given)	CHRM1 antagonist 28
Cc1cc(S(=O)(=O)Nc2ccc(C(=O)NCC(c3ccccc3)N(C)C)cc2)ccc1F (stereo not given)	none
O=C(CN1CCC(N2CCCCC2)CC1)N1CCCc2ccccc21	none
CCOc1ccc(C(C)=O)cc1CSC(=N)N	none
COc1ccc(-c2c[n+]3c(n2-c2ccc(C)cc2)CCCCC3)cc1	none
Cc1ccccc1C1c2[nH]c3ccccc3c2CCN1CCCn1cccn1 (stereo not given)	CHRM1 antagonist 91
CC(CCc1ccccc1)NC(=O)c1ccccc1Cl (stereo not given)	none
CC1CCCCN1C/C=C/c1ccccc1[N+](=O)[O-] (stereo not given)	CHRM1 antagonist 86
NC(=O)c1ccsc1NC(=O)COC(=O)CCc1ccccc1	CHO-K1 Ca ag 16.5
COc1ccc(Nc2nc(Nc3ccc(OC)cc3)nc(-n3[nH]c(=O)c(C)c3C)n2)cc1	CHRM1 antagonist 33.0
CC(C)(C)OC(=O)CNC(=O)c1[nH]cnc1C(=O)NCC(=O)OCc1ccccc1	CHRM1 antagonist 35
c1ccc(CCNc2ccnc3cc4ccccc4cc23)cc1	CHRM1 antagonist 41.8
O=C(Nc1ccn(CCCN2CCN(c3ccccc3)CC2)c(=O)n1)OCc1ccccc1	none
c1ccc(COc2ccc(OCCCN3CCCC3)cc2)cc1	CHRM1 antagonist 46
Cc1cccn2c(=O)nc(SCC(=O)N3CCC(Cc4ccccc4)CC3)nc12	M1 ag 20
O=C(NC(=S)Nc1ccc(S(=O)(=O)N2CCCCC2)cc1)c1ccccc1	M1 PAM 19
CC1(C)CC(=O)C(C=NCCN2CCN(C3CC(=O)N(c4cccc(Br)c4)C3=O)CC2)=C(O)C1 (stereo not given)	none
O=C(CSc1nccc(=O)[nH]1)Nc1cccc2ccccc12	none
Cc1c(C(=O)NCc2ccc3c(c2)OCO3)oc2ccc(S(=O)(=O)N3CCCCC3)cc12	CHRM1 antagonist 27.5
O=C(c1cc(-c2cccnc2)nc2ccccc12)N1CCN(S(=O)(=O)c2ccc(Cl)s2)CC1	none
Cc1cc(C)nc(/N=C(\N)Nc2ccc(OCCC(C)C)cc2)n1	CHRM1 antagonist 84.0, CHO-K1 Ca ag 32.8, M1 ag 32.9, CHO-K1 Ca antag 52.1
CCOC(=O)Cc1csc(NC(=O)Nc2cccc(Cl)c2)n1	none
COC(C#CCCN(C)C)(c1ccccc1)c1ccccc1	CHRM1 antagonist 99
Cn1c(CCN2CCN(c3ccccn3)CC2)nc2cc(NC(=O)COc3ccccc3)ccc21	CHRM1 antagonist 58
COC(=O)c1cnc(Nc2nc(C(N)Cc3ccc(OC)cc3)cs2)nc1C(F)(F)F (stereo not given)	none
CC1(C)CC2CC(C)(CN2C(=S)Nc2ccccc2)C1 (stereo not given)	CHO-K1 Ca ag 16
CC1(C(=O)NS(=O)(=O)c2cccc(Cl)c2)CCN1C(=O)CCc1ccccc1 (stereo not given)	none
CN(NC(=O)C(=O)NCc1ccco1)C(=O)Nc1ccc(Cl)cc1	CHO-K1 Ca antag 26.5
CSc1cccc(CN2CCC(CO)(Cc3cccc(C(F)(F)F)c3)CC2)c1	CHRM1 antagonist 31.0
CCOC(=O)c1sc(NC(=O)c2ccc(S(=O)(=O)N(CC)CC)cc2)nc1C	none

Screening data deposited in PubChem by The Scripps Research Institute Molecular Screening Center.
